40 compounds from PubChem BioAssay (EPA / NIEHS) can be followed below.

Molecules are shown by their SMILES. Calls of active or inactive are those of the source. Rule for the calls: active = hit-call score of the fitted dose curve at least 0.9, where 1 is the maximum; inactive = score below 0.9.

Read-out in the test: Insulin-like growth factor-binding protein 1 (IGFBP1), IGFBP1 (gene 3484)
Nature of the test: LTEA_HepaRG_IGFBP1: Life Technologies and Expression Analysis (LTEA) Assay for Insulin-like growth factor-binding protein 1 (IGFBP1) using HepaRG (AID 2283508). The note with it: mRNA level, 48 h; actives raise or lower the signal. As for the experimental part: LTEA_HepaRG is a cell based, multiplexed-readout assay that uses HepaRG, a human liver cell line, with measurements taken at 48 hours after chemical dosing on a 96-well plate.LTEA_HepaRG_IGFBP1 is one of 102 assay component(s) measured in the LTEA HepaRG cell culture assay. It is a marker of Cell proliferation, survival, death.Data from the assay component LTEA_HepaRG_IGFBP1 was analyzed into 1 endpoint. This assay endpoint, LTEA_HepaRG_IGFBP1, was analyzed with bidirectional fitting relative to DMSO as the negative control and baseline of activity. Using a type of inducible reporter, measures of mRNA induction for gain or loss-of-signal activity can be used to understand regulation of transcription factor activity. To generalize the intended target to other relatable targets, this assay endpoint is annotated to the transporter intended target family, where the subfamily is hormone carrier protein.
A total of 1060 chemcials from the ToxCast library were tested in eight-point concentration-response experiments. Cell culture and cytotoxicity assays were conducted at Thermo Fisher Scientific's Custom Services facility (Madison, WI). A single lot of human HepaRG cells (Thermo Fisher Scientific, Frederick, MD) was used for the cell culture experiments. 96-well format collagen type I coated plates of human HepaRG cells were prepared using established methods. Briefly, cryopreserved HepaRG cells were thawed, plated at a density of approximately 100,000 cells/well in HepaRG Thaw, Plate, and General Purpose media (HPRG770, Thermo Fisher Scientific), and incubated for 48 hours. 0.5% DMSO was selected as vehicle control to balance the requisite need of DMSO in HepaRG cultures to maintain differentiation (for example, baseline metabolism, proportions of hepatocytes vs. cholangiocytes), while enabling further hepatic receptor pathway activation (for example, PXR and CAR) in response to chemical exposure. 48 hours after plating, the culture medium was replaced with HepaRG Serum-Free Incudtion Media. Cells were exposed to each test chemical in duplicate and maintained in CO2 incubators for another 48 hours. Chemical plates were thawed to room temperature and 200x concentrations of treatment groups were prepared. 8-point conentration-reponse curves were made with the highest exposure at 100 uM, followed by half-log dilutions, all in 0.5% DMSO. Each test plate contained variouse controls, induction positive controls (1mM phenobarbital), cytotoxicity positive controls ([…] aflatoxin B1), vehicle controls (0.5% DMSO), and total lysis controls (0.5% DMSO). Cell morphology images were taken using an Essen IncuCyte FLR automated microscope, with six 96-well plates imaged in about 24 minutes. Images were captured and exported and JPEG files. Spent culture media was transfered to black-well plates for the LDH assay, and remaining media was sorted at -80 C for later use. Cells were treated with RLT buffer and frozen until shipped for gene expression analysis. Total RNA was isolated from the cell suspension in 75 uL of Buffer RLT (Qiagen, Germantown, MD 20874) by Quintiles/Expression Analysis (Durham, NC) using a custom isolation procedure. Total RNA from each plate well was transferred to a preamplification plate. Fluidigm's 96.96 Dynamic ArrayTM (Fluidigm, Amsterdam, the Netherlands) technology was used for gene expression analyses by quantitative reverse transcription polymerase chain reaction (qRT-PCR, performed by Quintiles/Expression Analysis, Durham, NC)89. Standard TaqManTM Assays (Applied Biosystems/ThermoFisher Scientific, Foster City, CA) were used to assess the expression of 93 genes selected based on their selectivity and sensitivity to important hepatic receptors known to be modulated by environmental chemicals; importance in human hepatocyte functionality; and hepatotoxicity. […]
Take `CC1=NNC(=O)N(/N=C/c2cccnc2)C1`: the compound was classed as inactive.

As to `CCOP(=S)(Oc1cnc(C(C)(C)C)nc1)OC(C)C` (stereo not given), the compound was called inactive.

Take `CCc1cccc(C)c1N(C(=O)CCl)C(C)COC` (stereo not given): the compound was classed as inactive.

Turning to `C[Si](Cn1cncn1)(c1ccc(F)cc1)c1ccc(F)cc1`, the half-maximal activity concentration (AC50) (commonly the concentration at which the activity in the assay is half-maximal) is 67.7 µM (active).

`CNc1cnn(-c2cccc(C(F)(F)F)c2)c(=O)c1Cl`: the AC50 was 17.4 µM (active).

Take `CCOC(=O)CC(SP(=O)(OC)OC)C(=O)OCC` (stereo not given): the compound was called inactive.

In the case of `CC[C@H](C)[C@H]1O[C@]2(C=C[C@@H]1C)C[C@@H]1C[C@@H](C/C=C(\C)[C@@H](O[C@H]3C[C@H](OC)[C@@H](O[C@H]4C[C@H](OC)[C@@H](NC)[C@H](C)O4)[C@H](C)O3)[C@@H](C)/C=C/C=C3\CO[C@@H]4[C@H](O)C(C)=C[C@@H](C(=O)O1)[C@]34O)O2`, the half-maximal activity concentration (AC50) was 14.6 µM (active).

Take `CN(C)[C@@H]1C(=O)C(C(N)=O)=C(O)[C@@]2(O)C(=O)C3=C(O)c4c(O)cccc4[C@@](C)(O)[C@H]3[C@H](O)[C@@H]12`: the outcome was inactive.

On to `COP(=O)(OC)SCn1c(=O)oc2cc(Cl)cnc21`, for which the compound was classed as inactive.

As to `CCOC(=O)COc1cc(-c2nn(C)c(OC(F)F)c2Cl)c(F)cc1Cl`, the compound was classed as inactive.

On to `CCCSP(=O)(OCC)SCCC`, for which the outcome was inactive.

Turning to `C#CC(C)(C)NC(=O)c1cc(Cl)cc(Cl)c1`, the compound was classed as inactive.

Take `CCCCN(CC)c1c([N+](=O)[O-])cc(C(F)(F)F)cc1[N+](=O)[O-]`: the result was inactive.

Consider `Cc1ccn2nc(S(=O)(=O)Nc3c(F)cccc3F)nc2n1`, for which the call was inactive.

Consider `Cc1nn(-c2cc(NS(C)(=O)=O)c(Cl)cc2Cl)c(=O)n1C(F)F`, for which the outcome was inactive.

For the compound `CCCCOC(=O)[C@@H](C)Oc1ccc(Oc2ccc(C#N)cc2F)cc1`, the result was inactive.

Take `S=C1NCCN1`: the compound was called inactive.

With `Cc1cc(C2CC2)nc(Nc2ccccc2)n1`, the compound was classed as inactive.

Turning to `COc1ccc(C(=CC(=O)N2CCOCC2)c2ccc(Cl)cc2)cc1OC`, the result was inactive.

Turning to `CC(C)N(C(=O)SCC(Cl)=C(Cl)Cl)C(C)C`, the result was inactive.

`CCOP(=S)(OCC)Oc1ccc([N+](=O)[O-])cc1`: the compound was called inactive.

Take `CNC(=O)ON=C(SC)C(=O)N(C)C`: the compound was called inactive.

Regarding `O=[N+]([O-])c1cc(C(F)(F)F)c(Cl)c([N+](=O)[O-])c1Nc1ncc(C(F)(F)F)cc1Cl`, the AC50 was 42.6 µM (active).

Take `CN(C)C(=O)Nc1cccc(C(F)(F)F)c1`: the outcome was inactive.

Take `CCCSP(=O)(OCC)Oc1ccc(Br)cc1Cl` (stereo not given): the outcome was inactive.

As to `CC(COc1ccc(Oc2ccccc2)cc1)Oc1ccccn1` (stereo not given), the outcome was inactive.

With `Nc1c(Cl)cc([N+](=O)[O-])cc1Cl`, the AC50 is 23.7 µM (active).

Consider `CC(Oc1cccc(Cl)c1)C(=O)O` (stereo not given), for which the call was inactive.

On to `CCC(=NOC/C=C/Cl)C1=C(O)CC(C2CCOCC2)CC1=O` (stereo not given), for which the call was inactive.

Regarding `CCCCSP(=O)(SCCCC)SCCCC`, the half-maximal activity concentration (AC50) is 64.2 µM (active).

As for `FC(F)C(F)(F)OCC(Cn1cncn1)c1ccc(Cl)cc1Cl` (stereo not given), the AC50 is 31.4 µM (active).

Turning to `CCOP(=O)(SC(C)CC)N1CCSC1=O` (stereo not given), the call was inactive.

As for `CC(=NC#N)N(C)Cc1ccc(Cl)nc1`, the result was inactive.

Consider `CCOP(=S)(OCC)Oc1ccc2c(C)c(Cl)c(=O)oc2c1`, for which the half-maximal activity concentration (AC50) is 21.5 µM (active).

For the compound `CCC(=O)Nc1ccc(Cl)c(Cl)c1`, the half-maximal activity concentration (AC50) is 50 µM (active).

With `C#CCC1=C(C)C(OC(=O)C2C(C=C(C)C)C2(C)C)CC1=O` (stereo not given), the compound was classed as inactive.

Take `CC(C)[C@H](C(=O)O[C@H](C#N)c1cccc(Oc2ccccc2)c1)c1ccc(Cl)cc1`: the call was inactive.

With `CCOP(=O)(NC(C)C)Oc1ccc(SC)c(C)c1` (stereo not given), the call was inactive.

As for `CCc1cnc(C2=NC(C)(C(C)C)C(=O)N2)c(C(=O)O)c1` (stereo not given), the call was inactive.

As for `Nc1nc(N)nc(NC2CC2)n1`, the call was inactive.
